Reference: the supplement of paper PMC11732987, “Enantioselective OTUD7B fragment discovery through chemoproteomics screening and high-throughput optimisation” (Communications Chemistry, 2025)

What was measured:
Assay in all cases: log2 ratio of Biotin-Ahx-Ub-VS probe labelling (fragment/DMSO); higher = less target engagement (more negative = stronger competition), active = hit call of the paper (q ≤ 0.05, log2 ratio ≤ -1)
Conditions in all cases: compound concentration: 200 uM; treatment time: 3 h
[1] = target: USP34 (UniProt Q70CQ2)
How it was run: (§1)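 HEK293T lysate (495 µg per sample, in Tris/CHAPS/IGEPAL buffer with protease inhibitors) was treated in triplicate with fragment at 200 µM or with DMSO for 3 h. It was then treated with Biotin-Ahx-Ub-VS (0.5 µM final) for 1 h. Labelled DUBs were NeutrAvidin-enriched, digested with LysC and trypsin, and run by diaPASEF LC-MS/MS. Spectronaut label-free quantities were global-median-normalised. Values are average log2 ratios fragment/DMSO by unpaired t-test, using proteins with ≥2 unique peptides.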

[2] = target: T1, USP36 (UniProt Q9P275)
T1 sequence (whole entry): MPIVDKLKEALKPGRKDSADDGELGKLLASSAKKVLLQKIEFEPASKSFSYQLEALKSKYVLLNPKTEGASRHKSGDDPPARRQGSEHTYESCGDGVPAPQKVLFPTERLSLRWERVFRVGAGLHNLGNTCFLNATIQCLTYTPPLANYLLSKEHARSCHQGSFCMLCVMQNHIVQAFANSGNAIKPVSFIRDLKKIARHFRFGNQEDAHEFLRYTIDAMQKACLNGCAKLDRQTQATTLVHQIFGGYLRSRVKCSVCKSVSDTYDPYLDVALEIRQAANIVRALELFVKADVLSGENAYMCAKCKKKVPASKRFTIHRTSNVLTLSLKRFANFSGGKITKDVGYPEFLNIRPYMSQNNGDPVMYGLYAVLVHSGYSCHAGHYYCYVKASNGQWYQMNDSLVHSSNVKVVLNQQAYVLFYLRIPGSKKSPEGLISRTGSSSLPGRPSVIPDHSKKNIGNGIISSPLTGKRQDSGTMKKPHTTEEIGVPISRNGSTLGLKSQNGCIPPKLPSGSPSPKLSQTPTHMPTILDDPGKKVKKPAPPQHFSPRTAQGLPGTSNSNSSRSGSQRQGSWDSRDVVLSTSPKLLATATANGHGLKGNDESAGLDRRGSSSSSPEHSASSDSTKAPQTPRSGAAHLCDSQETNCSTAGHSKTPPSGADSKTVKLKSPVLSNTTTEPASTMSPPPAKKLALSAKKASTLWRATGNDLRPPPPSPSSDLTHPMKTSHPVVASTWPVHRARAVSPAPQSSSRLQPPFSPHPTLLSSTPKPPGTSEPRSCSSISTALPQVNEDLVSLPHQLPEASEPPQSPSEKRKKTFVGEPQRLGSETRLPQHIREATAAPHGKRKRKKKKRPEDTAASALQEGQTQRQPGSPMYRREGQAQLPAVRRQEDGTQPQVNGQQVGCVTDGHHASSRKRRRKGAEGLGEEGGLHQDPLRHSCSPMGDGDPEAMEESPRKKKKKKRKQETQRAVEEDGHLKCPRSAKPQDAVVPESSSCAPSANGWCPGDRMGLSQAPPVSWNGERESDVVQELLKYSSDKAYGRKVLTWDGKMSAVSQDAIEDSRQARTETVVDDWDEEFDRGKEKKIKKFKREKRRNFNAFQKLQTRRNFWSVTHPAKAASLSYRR
How it was run: as §1

[3] = target: T2, USP38 (UniProt Q8NB14)
T2 sequence (whole entry): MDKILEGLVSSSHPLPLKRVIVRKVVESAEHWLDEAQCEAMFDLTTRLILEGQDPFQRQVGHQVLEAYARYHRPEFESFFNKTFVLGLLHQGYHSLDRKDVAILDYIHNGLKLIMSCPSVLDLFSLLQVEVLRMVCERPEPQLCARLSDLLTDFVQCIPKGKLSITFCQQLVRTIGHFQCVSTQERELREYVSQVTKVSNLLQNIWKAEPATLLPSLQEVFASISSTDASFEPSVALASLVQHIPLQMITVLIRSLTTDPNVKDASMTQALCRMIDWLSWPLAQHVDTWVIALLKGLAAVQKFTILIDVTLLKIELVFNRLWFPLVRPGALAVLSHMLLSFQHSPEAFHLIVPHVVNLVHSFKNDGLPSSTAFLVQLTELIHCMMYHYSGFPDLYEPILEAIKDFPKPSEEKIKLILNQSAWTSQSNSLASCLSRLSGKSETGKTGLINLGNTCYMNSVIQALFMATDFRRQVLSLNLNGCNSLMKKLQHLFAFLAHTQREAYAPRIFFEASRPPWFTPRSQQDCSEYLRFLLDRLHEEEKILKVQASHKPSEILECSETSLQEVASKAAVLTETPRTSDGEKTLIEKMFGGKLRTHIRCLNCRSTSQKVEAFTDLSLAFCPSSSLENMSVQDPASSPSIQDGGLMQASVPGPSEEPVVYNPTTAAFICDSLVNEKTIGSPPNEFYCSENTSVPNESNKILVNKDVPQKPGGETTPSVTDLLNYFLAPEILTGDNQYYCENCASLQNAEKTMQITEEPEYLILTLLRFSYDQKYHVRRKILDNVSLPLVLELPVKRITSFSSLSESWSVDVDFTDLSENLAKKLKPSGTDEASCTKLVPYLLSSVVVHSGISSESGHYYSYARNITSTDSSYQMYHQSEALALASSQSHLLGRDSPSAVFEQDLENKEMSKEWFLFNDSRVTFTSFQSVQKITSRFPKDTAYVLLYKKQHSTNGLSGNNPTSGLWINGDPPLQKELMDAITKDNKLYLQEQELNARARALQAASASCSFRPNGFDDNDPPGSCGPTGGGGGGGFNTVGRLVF
How it was run: as §1

[4] = target: T3, USP39 (UniProt Q53GS9)
T3 sequence (whole entry): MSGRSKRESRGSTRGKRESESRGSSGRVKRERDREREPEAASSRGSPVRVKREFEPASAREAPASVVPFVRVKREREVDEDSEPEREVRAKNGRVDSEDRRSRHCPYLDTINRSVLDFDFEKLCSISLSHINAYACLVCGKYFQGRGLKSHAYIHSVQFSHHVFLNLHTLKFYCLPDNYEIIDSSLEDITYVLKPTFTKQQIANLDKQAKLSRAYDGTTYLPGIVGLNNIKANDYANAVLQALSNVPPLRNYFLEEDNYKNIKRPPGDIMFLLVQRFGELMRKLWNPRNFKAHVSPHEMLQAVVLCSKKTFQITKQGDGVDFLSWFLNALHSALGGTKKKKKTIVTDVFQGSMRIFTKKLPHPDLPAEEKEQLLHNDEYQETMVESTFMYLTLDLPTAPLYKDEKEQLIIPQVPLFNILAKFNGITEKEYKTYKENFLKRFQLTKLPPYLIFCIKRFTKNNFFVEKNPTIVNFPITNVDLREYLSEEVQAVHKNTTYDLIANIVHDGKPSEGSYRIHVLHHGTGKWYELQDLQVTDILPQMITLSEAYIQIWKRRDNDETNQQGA
How it was run: as §1

[5] = target: T4, USP4 (UniProt Q13107)
T4 sequence (whole entry): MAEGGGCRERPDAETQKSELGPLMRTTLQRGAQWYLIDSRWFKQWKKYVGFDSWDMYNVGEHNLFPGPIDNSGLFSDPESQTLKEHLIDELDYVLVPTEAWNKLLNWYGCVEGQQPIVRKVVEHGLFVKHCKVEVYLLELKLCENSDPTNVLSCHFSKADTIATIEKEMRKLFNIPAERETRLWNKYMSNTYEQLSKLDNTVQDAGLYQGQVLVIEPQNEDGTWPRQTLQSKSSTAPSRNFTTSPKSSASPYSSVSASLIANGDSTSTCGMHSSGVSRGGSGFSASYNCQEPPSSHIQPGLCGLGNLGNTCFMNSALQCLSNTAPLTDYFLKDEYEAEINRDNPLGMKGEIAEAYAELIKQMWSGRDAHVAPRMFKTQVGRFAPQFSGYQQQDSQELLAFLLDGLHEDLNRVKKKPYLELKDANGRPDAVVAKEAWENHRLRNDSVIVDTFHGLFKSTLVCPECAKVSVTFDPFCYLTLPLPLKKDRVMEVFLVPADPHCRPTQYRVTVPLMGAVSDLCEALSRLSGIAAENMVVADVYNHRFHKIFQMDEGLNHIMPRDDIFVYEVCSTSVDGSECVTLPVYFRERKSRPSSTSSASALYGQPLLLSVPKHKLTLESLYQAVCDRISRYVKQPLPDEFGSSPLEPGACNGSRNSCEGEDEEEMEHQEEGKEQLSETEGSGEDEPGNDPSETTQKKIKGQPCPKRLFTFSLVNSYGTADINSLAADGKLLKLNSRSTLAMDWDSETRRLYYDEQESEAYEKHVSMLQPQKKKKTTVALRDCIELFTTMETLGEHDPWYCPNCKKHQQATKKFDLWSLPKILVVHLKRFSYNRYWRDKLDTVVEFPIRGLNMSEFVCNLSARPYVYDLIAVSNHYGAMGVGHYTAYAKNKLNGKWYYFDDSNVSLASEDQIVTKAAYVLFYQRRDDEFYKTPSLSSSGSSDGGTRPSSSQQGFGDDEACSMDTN
How it was run: as §1

Measured: log2 ratio of Biotin-Ahx-Ub-VS probe labelling

Chain of USP34 (Q70CQ2 whole entry, the tested form may be a part): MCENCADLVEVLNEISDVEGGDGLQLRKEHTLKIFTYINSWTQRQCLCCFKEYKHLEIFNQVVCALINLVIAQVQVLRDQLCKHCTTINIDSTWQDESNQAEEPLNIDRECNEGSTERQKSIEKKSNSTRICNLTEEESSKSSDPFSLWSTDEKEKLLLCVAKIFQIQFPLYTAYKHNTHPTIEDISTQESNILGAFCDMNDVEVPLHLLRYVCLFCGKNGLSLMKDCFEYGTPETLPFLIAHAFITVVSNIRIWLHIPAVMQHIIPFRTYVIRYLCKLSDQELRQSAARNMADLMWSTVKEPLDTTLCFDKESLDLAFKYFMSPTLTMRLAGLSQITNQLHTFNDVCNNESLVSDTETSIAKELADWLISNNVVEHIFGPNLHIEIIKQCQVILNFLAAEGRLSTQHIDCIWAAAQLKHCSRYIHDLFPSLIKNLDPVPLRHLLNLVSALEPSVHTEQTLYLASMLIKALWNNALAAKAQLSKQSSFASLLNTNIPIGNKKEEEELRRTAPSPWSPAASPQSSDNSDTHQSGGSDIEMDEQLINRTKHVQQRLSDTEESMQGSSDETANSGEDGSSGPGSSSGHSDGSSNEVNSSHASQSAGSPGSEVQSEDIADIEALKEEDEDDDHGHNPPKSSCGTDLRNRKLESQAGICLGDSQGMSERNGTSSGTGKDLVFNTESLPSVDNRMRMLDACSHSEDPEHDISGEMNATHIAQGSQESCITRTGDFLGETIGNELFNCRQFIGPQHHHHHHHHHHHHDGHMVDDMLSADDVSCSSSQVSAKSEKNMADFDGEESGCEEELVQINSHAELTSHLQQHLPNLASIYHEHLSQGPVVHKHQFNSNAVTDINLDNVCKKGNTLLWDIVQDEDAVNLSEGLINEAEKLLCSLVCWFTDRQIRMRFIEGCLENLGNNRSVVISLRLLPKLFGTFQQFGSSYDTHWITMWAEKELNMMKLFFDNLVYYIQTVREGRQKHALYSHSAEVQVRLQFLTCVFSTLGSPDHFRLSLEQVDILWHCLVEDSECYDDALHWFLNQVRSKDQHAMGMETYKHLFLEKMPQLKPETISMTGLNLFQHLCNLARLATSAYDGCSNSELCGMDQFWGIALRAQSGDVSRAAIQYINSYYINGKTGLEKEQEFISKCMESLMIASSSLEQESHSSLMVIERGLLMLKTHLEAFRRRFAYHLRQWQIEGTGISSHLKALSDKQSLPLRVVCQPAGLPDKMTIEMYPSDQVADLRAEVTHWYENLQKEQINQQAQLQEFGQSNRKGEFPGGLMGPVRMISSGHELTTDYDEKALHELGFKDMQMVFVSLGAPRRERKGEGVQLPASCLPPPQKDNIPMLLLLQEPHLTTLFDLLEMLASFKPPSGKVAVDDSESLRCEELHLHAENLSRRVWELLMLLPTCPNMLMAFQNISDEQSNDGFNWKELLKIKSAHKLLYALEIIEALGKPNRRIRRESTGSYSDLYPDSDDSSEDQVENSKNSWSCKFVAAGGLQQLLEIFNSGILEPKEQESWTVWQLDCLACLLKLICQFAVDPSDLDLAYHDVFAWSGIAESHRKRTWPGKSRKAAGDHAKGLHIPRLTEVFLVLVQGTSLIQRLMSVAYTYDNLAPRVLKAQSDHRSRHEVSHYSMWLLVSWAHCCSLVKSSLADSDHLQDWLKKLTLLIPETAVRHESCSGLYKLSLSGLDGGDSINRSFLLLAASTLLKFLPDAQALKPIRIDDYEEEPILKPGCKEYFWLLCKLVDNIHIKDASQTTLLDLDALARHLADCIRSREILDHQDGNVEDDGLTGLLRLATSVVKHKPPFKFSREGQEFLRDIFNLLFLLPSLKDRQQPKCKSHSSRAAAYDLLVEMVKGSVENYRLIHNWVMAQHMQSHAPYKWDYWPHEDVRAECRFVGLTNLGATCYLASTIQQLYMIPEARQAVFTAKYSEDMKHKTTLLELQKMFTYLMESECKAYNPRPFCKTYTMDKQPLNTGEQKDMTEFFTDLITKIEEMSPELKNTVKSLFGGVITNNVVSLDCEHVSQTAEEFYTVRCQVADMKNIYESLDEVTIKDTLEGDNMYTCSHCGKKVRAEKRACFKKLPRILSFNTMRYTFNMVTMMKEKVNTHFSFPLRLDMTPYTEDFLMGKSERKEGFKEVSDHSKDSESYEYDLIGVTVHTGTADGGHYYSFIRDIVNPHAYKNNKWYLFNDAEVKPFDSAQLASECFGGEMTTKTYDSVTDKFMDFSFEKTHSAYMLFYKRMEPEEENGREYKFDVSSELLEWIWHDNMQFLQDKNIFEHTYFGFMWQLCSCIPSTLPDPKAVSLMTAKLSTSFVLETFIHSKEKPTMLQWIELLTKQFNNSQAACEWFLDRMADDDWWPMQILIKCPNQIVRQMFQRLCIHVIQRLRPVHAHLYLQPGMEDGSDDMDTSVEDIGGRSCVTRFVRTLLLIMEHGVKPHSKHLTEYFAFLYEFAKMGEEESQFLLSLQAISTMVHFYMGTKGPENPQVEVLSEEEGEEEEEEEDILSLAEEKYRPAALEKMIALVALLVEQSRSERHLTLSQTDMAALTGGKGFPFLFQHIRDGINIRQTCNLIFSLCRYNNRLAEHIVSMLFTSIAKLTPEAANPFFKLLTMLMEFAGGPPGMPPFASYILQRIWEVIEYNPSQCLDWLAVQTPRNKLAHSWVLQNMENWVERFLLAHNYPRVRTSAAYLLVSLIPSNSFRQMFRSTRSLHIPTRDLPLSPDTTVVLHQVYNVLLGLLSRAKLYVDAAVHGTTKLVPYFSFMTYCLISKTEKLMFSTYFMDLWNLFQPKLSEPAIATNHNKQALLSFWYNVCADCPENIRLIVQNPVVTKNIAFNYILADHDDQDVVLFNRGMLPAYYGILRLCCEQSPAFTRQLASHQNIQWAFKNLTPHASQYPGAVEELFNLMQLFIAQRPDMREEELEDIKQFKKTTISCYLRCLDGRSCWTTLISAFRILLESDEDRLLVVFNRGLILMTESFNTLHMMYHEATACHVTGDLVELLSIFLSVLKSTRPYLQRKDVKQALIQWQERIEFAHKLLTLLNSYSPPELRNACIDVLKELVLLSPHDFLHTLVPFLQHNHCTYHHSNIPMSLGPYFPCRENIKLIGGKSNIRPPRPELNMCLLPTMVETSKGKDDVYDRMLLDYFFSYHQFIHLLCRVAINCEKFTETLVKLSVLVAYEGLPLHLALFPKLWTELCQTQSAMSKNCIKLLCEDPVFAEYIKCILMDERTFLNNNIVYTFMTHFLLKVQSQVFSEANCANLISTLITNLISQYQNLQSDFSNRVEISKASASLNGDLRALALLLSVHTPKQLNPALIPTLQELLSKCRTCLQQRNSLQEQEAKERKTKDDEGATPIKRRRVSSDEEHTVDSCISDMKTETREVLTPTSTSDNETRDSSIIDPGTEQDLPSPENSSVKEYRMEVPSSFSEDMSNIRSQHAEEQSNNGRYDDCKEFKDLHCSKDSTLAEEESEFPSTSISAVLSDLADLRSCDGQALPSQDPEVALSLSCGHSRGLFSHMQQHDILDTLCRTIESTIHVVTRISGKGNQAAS

CCC1c2ccsc2CCN1C(=O)CCl (stereo not given)
inactive: [1] -0.381 | [2] -0.0771 | [3] -0.204 | [4] 0.162 | [5] -0.497
